Targets with a hit are over-represented here; the source holds about 8,800 in all. About 0.5% of all pairs of compound and target were hits. Values without a mark were called inactive.

Chain of UniProt O75582 (O75582 whole entry, looked up): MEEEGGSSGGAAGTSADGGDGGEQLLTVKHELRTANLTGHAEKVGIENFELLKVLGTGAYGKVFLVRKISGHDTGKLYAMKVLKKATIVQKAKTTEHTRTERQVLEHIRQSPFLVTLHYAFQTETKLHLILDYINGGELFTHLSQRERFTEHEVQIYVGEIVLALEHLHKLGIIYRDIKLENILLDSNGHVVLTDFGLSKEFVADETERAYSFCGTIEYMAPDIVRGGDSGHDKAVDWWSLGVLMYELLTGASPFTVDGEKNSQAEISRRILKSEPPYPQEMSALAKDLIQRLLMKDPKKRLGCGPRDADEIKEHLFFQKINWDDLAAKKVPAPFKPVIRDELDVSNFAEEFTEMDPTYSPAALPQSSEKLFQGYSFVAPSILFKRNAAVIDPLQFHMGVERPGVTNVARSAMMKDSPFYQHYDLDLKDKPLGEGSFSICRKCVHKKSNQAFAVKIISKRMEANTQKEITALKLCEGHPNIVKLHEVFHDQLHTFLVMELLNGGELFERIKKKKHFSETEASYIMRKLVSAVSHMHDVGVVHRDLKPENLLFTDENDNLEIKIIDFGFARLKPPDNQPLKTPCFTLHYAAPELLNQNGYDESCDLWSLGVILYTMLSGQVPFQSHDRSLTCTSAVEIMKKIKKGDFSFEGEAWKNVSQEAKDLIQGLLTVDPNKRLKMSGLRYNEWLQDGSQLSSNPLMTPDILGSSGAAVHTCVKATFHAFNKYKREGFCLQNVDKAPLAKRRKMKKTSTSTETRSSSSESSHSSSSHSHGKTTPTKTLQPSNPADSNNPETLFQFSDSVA
Chain of UniProt Q9UPW6 (Q9UPW6 whole entry, looked up): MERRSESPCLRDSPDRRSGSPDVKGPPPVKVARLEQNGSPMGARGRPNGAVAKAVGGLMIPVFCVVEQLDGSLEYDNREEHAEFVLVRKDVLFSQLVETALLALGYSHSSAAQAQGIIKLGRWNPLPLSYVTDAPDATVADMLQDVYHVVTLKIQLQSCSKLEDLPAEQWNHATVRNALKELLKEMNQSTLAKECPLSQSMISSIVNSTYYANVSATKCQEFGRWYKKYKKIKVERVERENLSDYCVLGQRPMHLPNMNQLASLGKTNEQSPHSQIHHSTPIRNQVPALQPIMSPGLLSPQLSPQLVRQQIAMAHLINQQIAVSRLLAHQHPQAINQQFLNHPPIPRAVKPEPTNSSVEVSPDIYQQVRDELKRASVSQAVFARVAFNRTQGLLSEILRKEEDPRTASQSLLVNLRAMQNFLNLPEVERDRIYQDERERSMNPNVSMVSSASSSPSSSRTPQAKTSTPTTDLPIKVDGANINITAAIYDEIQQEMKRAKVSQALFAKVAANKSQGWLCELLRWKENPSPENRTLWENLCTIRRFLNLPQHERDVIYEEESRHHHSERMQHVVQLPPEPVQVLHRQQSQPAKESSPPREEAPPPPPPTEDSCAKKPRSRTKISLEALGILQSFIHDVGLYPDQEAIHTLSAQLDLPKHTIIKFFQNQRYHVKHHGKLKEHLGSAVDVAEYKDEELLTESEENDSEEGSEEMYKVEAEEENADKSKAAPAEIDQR
Chain of UniProt Q99496 (Q99496 whole entry, looked up): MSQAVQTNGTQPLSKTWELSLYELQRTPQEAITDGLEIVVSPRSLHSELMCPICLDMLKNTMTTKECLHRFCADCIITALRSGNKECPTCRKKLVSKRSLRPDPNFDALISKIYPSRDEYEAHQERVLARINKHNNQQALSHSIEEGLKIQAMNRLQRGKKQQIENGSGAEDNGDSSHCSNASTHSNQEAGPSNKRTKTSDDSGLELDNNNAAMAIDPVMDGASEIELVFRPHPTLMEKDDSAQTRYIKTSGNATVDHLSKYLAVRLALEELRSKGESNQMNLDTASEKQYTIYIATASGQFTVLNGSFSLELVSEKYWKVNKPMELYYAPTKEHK
Chain of UniProt Q96E14 (Q96E14 whole entry, looked up): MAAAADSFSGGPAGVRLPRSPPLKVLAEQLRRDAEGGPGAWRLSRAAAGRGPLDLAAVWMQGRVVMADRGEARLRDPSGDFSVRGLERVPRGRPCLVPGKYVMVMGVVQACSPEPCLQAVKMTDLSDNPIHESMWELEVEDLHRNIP
Chain of UniProt Q8TC12 (Q8TC12 whole entry, looked up): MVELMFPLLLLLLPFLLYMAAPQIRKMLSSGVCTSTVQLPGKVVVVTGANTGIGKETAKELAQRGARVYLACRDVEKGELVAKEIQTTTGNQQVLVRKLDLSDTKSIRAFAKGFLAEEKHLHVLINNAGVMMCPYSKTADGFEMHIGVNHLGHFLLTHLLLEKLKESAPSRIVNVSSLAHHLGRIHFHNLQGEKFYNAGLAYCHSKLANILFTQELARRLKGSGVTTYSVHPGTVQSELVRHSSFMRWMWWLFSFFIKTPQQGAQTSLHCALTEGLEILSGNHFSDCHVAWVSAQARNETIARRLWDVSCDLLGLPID
Chain of UniProt Q7L0Q8 (Q7L0Q8 whole entry, looked up): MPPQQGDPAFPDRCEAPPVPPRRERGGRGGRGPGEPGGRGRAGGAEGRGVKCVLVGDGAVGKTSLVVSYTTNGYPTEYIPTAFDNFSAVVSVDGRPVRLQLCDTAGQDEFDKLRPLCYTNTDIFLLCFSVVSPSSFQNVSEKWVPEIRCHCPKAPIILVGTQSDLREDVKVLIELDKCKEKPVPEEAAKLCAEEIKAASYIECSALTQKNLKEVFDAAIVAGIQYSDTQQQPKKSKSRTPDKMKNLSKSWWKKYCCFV
Chain of UniProt Q9NTN9 (Q9NTN9 whole entry, looked up): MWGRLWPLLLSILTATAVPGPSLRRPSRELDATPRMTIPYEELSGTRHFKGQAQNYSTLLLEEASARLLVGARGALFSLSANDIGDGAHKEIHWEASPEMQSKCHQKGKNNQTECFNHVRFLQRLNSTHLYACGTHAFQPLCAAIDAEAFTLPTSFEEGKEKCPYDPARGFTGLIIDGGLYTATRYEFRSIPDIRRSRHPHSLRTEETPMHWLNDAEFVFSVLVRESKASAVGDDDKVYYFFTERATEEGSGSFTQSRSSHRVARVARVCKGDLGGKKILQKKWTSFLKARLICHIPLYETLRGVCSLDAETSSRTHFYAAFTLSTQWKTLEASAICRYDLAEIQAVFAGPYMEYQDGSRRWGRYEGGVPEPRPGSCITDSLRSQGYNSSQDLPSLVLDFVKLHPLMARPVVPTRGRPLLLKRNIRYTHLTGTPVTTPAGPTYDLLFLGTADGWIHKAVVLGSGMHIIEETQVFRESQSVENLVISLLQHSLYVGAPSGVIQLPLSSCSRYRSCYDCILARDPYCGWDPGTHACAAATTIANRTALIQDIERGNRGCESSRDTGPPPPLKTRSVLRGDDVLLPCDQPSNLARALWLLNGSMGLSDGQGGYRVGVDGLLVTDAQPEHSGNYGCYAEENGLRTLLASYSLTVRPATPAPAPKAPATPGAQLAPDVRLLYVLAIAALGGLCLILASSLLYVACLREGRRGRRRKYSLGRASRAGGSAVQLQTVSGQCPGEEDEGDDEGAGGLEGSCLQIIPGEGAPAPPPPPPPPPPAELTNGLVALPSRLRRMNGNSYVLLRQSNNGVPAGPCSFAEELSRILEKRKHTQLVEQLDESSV
Chain of UniProt Q96K19 (Q96K19 whole entry, looked up): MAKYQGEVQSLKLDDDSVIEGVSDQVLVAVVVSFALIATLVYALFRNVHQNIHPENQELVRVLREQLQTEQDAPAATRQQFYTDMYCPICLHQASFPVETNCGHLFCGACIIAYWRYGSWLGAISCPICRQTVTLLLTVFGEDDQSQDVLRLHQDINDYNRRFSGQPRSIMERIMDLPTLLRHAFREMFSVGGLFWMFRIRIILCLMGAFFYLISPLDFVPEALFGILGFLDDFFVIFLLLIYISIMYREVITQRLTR
Chain of UniProt Q9Y6D0 (Q9Y6D0 whole entry, looked up): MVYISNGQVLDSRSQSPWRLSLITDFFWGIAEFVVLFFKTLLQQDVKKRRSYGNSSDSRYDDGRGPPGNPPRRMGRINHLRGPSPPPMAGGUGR
Chain of UniProt O75446 (O75446 whole entry, looked up): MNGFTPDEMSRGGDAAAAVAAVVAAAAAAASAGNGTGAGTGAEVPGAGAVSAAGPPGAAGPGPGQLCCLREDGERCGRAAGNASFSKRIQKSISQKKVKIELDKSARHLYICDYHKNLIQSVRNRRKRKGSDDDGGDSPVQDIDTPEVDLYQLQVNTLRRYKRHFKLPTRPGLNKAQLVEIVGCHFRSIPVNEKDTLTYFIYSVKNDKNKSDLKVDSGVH
Chain of UniProt Q9BWG6 (Q9BWG6 whole entry, looked up): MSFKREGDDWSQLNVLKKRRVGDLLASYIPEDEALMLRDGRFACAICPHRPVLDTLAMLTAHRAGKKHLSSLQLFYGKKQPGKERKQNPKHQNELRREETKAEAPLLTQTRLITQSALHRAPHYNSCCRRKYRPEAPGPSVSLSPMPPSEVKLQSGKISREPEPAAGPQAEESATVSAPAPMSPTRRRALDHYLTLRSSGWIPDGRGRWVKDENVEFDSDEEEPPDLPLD
Chain of UniProt O75943 (O75943 whole entry, looked up): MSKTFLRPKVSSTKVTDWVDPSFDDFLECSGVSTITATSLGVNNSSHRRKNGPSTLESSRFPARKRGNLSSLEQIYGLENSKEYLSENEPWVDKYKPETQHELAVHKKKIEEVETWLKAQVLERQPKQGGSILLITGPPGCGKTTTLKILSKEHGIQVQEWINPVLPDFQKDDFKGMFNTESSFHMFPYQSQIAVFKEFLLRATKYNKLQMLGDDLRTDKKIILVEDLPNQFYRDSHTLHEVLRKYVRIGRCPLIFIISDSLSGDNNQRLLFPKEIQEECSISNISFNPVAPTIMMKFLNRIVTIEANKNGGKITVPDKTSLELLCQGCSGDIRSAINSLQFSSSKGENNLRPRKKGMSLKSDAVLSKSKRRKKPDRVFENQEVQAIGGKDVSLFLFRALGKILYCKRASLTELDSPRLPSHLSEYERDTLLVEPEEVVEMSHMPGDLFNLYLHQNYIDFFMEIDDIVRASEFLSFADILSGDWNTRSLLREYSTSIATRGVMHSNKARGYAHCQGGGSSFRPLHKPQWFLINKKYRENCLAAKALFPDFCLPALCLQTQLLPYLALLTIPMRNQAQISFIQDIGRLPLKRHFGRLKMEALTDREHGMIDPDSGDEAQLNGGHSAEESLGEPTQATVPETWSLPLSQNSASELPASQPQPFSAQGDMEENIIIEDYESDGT

Compound in the first test: C1=CC(=CC=C1C2=NC3=C(N2)C=C(C=C3)C(=O)N)OC4=CC=C(C=C4)Cl
In words: log2 fold change, soluble protein after heating vs DMSO (PISA); higher = thermal stabilisation; K562 lysate, 10 uM; active = over 0.2 and 3.5 SD of the protein, either way, in both replicates (recomputed). The method in brief: (§1)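 Log-two fold change in thermal stability relative to solvent controls is reported from duplicates. For each sample, crude K562 extract from dounce-homogenised pellets in PBS pH 7.4 with 1 mM MgCl2, at 1 mg/mL protein, was treated with 10 μM compound for 30 min. Aliquots heated for 3 min across 48°C-58°C were pooled, brought to 0.5% NP-40 at 4°C and cleared at 21,000xg for 90 min. The supernatant was quantified by TMTpro 16plex LC-MS/MS with channel sums equalised.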
RXRA (UniProt P19793): the log2 fold change was 0.008.

RDH11 (UniProt Q8TC12): the log2 fold change is -0.02.

On to RHOU (UniProt Q7L0Q8), for which the log2 fold change was -0.096.

In the case of RYR1 (UniProt P21817), the log2 fold change is -0.174.

Turning to RNF2 (UniProt Q99496), the log2 fold change is -0.031.

As for RAD54L (UniProt Q92698), the log2 fold change is -0.005.

RPS6KA3 (UniProt P51812): the log2 fold change is 0.182.

For RNPC3 (UniProt Q96LT9), the log2 fold change was -0.059.

For ROBO2 isoform 3 (UniProt Q9HCK4), the log2 fold change is -0.013.

Regarding RNF24 isoform 2 (UniProt Q9Y225), the log2 fold change was -0.053.

Turning to SCNM1 (UniProt Q9BWG6), the log2 fold change was 0.044.

Regarding RMI2 (UniProt Q96E14), the log2 fold change was -0.121.

RNF170 (UniProt Q96K19): the log2 fold change was -0.125.

Regarding SEMA4G isoform 2 (UniProt Q9NTN9), the log2 fold change is -0.063.

Take QSER1, A0A3B3IRW6: the log2 fold change was 0.054.

Consider S100A6 (UniProt P06703), for which the log2 fold change is -0.025.

For SERAC1 (UniProt Q96JX3), the log2 fold change was -0.235.

Turning to RNF17 (UniProt Q9BXT8), the log2 fold change was 0.008.

Take SATB2 (UniProt Q9UPW6): the log2 fold change is 0.022.

As to RPS6KA5 (UniProt O75582), the log2 fold change is 0.2.

Compound in the next test: C1=CC2=C(C=CC(=C2)/C=C\3/C(=O)NC(=NCC4=CC=CS4)S3)N=C1
The description is as above. The procedure, abridged: as §1
Turning to SELENOK (UniProt Q9Y6D0), the log2 fold change is 0.02.

With RDH11 (UniProt Q8TC12), the log2 fold change is 0.015.

Consider RHOU (UniProt Q7L0Q8), for which the log2 fold change was -0.054.

Regarding RNF2 (UniProt Q99496), the log2 fold change was 0.036.

As to SAP30 (UniProt O75446), the log2 fold change is 0.025.

With RUFY2 isoform 1 (UniProt Q8WXA3), the log2 fold change was 0.02.

Take RMI2 (UniProt Q96E14): the log2 fold change is 0.206.

Turning to RNF170 (UniProt Q96K19), the log2 fold change was 0.136.

Consider SEMA4G isoform 2 (UniProt Q9NTN9), for which the log2 fold change is 0.032.

For QSER1, A0A3B3IRW6, the log2 fold change was -0.057.

For S100A6 (UniProt P06703), the log2 fold change is 0.

Consider SATB2 (UniProt Q9UPW6), for which the log2 fold change was -0.01.

RPS6KA5 (UniProt O75582): the log2 fold change was 0.014.

For the target RAD17 (UniProt O75943), the log2 fold change was -0.1.

Consider RHBDD1 (UniProt Q8TEB9), for which the log2 fold change was 0.19.
